Experimental data published in PubChem BioAssay (Tox21).
Inconclusive results are not listed. Entries that show only a call come without a potency. Values without a mark were called inactive. Calls of active or inactive are those of the source. The call rests on the fitted dose curve; in most records, active means well fitted cell-killing curve with a large enough effect in the repeat runs; inconclusive means weak or mixed curves, or effect the other way; inactive means flat fitted curve, though single readings scatter.

Test: qHTS assay to identify small molecule antagonists of the constitutive androstane receptor (CAR) signaling pathway - cell viability counter screen (AID 1224837); further: nearly all actives have a fitted effect of over 45% in size
Settings: HepG2-CYP2B6-hCAR viability, CellTiter-Fluor, 23 h, co-treated with 50 nM CITCO; series mostly up to 92.4 µM
Text: National Center for Advancing Translational Sciences [NCATS]
NIH Chemical Genomics Center [NCGC]
U.S. Environmental Protection Agency [EPA]
National Institutes of Environmental Health Sciences [NIEHS]
National Toxicology Program [NTP]
U.S. Food and Drug Administration [FDA]
The constitutive androstane receptor (CAR) is a nuclear receptor which regulates multiple drug metabolizing enzymes (DMEs) and transporters. Activating CAR will generally increase the transcription and subsequent translation of CYP2B6 and CYP3A4. These two DMEs represent about 50% of the drug metabolizing potential in the body. When CAR is deactivated, the metabolizing potential in the body will decrease, subsequently increasing the toxicity in the body or lowering the therapeutic potential of a pro-drug. Recently, there have also been studies performed indicating CARs role in energy metabolism and cancer therapy. Therefore, inhibiting CARs activity could have a potential effect on diabetes and cancer. Identifying environmental toxins and compounds which modulate CAR, through the use of the Tox21 10K compound collection, will be an important step in determining the toxicity and potential therapeutic effects these factors will have on the human body. To differentiate true CAR antagonists from cytotoxic substances, the assay is multiplexed with a cell viability assay.
Tox21 Assay Protocol Summary:
A double-stable (hCAR and CYP2B6-2.2kb) transfected cell line, derived from human hepatoma (HepG2) cells, was utilized for the duration of the quantitative high-throughput screens. The HepG2-CYP2B6-hCAR cells were dispensed at 2500 cells/4 uL/well in 1536-well white solid bottom plates using a Multidrop Combi. After the assay plates were incubated at 37 C/5% CO2 for 4 hrs, 23 nL of compounds at 15 concentrations (from 5-48 columns) or positive control (from 1 to 4 columns) were transferred to the assay plates using a Pintool station. One uL of CITCO (final concentration = 50 nM) was added, using a Flying Reagent Dispenser, inside each well. After a 23 hr incubation period at 37 C/5% CO2, 1 uL of CellTiter-Fluor reagent was added into each well of the assay plates using a Flying Reagent Dispenser. The fluorescence intensity in the plates was then measured using a ViewLux plate reader.
Potency means the concentration at half of the fitted maximal effect.

Compound | Potency | activity change, negative = cytotoxicity
CCNc1nc(NC(C)(C)C)nc(OC)n1 | inactive | 
O=C(N[C@H](CO)[C@H](O)c1ccc([N+](=O)[O-])cc1)C(Cl)Cl | inactive | 
O=C(O)C[C@H](O)C[C@H](O)/C=C/c1c(C2CC2)nc2ccccc2c1-c1ccc(F)cc1 |  | -0.918% [at 19 µM]
NC(=O)c1ccccc1Cl | inactive | 
CC(C)=NNC(N)=S | inactive | 
Clc1cccc(Cl)n1 | inactive | 
CCOC(=O)C1=NN(c2ccc(Cl)cc2Cl)C(C)(C(=O)OCC)C1 (stereo not given) | inactive | 
Cn1c(=O)[nH]c2ncn(C)c2c1=O | inactive | 
C/C=C/C(=O)C1=C(C)C=CCC1(C)C | inactive | 
CCCCCCCCSCc1cc(C)c(O)c(CSCCCCCCCC)c1 | inactive | 
COc1cc2ncnc(Nc3cccc(Cl)c3)c2cc1OC |  | -20.1% [at 19 µM]
CN1CCN(c2ccccc2/C=C2\SCCN(c3ccc(Cl)c(Cl)c3)C2=O)CC1 | 24.3 µM (active) | 
O=C1OC(=O)c2cc(-c3ccc4c(c3)C(=O)OC4=O)ccc21 | inactive | 
COc1ccc(OC)c(N=Nc2c(O)ccc3ccccc23)c1 | 24.3 µM (active) | 
CO[Si](OC)(c1ccccc1)c1ccccc1 | inactive | 
C=C(C)CCO | inactive | 
CCN(CC)c1ccc(C=O)c(O)c1 | inactive | 
C1CCSC1 | inactive | 
CC1(C)[C@H]2CC[C@]1(C)C(=O)C2 | inactive | 
CC(CC(C)(C)C)CC(C)(C)CC(C)(C)C (stereo not given) | inactive | 

Compound | Potency | activity change, negative = cytotoxicity
CC(O)(c1ccc(Cl)cc1)c1ccc(Cl)cc1 | inactive | 
C=Cc1ccncc1 | inactive | 
Cc1cc(F)ccc1-c1cc(N2CC[C@@H](O)[C@H]2CO)ncc1N(C)C(=O)C(C)(C)c1cc(C(F)(F)F)cc(C(F)(F)F)c1 | inactive | 
NCc1ccco1 | inactive | 
CC(=O)Nc1ccc(N=Nc2cc(C)ccc2O)cc1 | inactive | 
O=c1cc[nH]cc1 | inactive | 
Nc1ccc(Cl)c([N+](=O)[O-])c1 | inactive | 
COc1cc(OC)nc(NC(=O)NS(=O)(=O)Nc2ccccc2C(=O)N(C)C)n1 | inactive | 
CC(c1cc(C(C)(C)C)cc(C(C)(C)C)c1O)c1cc(C(C)(C)C)cc(C(C)(C)C)c1O | inactive | 
O[Si](c1ccccc1)(c1ccccc1)c1ccccc1 | inactive | 
Clc1ccc2c(Cl)ccnc2c1 | inactive | 
COc1c(Br)cc(Br)c(C)c1Br | inactive | 
O=C1OC(O)C(C(Cl)Cl)=C1Cl (stereo not given) | inactive | 
CC(C)C(=O)C(C)C | inactive | 
CCN(CC)c1ccc(C=O)cc1 | inactive | 
c1ccc(-c2ccccc2-c2ccccc2)cc1 | inactive | 
O=c1[nH]cccc1O | inactive | 
SC1CCCCC1 | inactive | 
C/C(=C\c1ccc(C(=O)O)cc1)c1ccc2c(c1)C(C)(C)CCC2(C)C | inactive | 
Cc1cc(C)c(O)c(C(C)(C)C)c1 | inactive | 
